Test results as given in PubChem BioAssay (Tox21).
Records with an inconclusive call do not appear. Calls of active or inactive are those of the source. Unless noted, calls follow the shape of the dose curve; as a rule, active = well fitted curve in the direction sought with a large enough effect in the repeat runs; inconclusive = weak or mixed curves; inactive = no such curve, though single readings can be large; an effect the other way counts as inactive or inconclusive.

What was measured:
[1] = qHTS assay for small molecules that induce genotoxicity in human embryonic kidney cells expressing luciferase-tagged ATAD5 (AID 651632); also: nearly all actives have a fitted effect of over 15% in size
How it was run: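 HEK293T cells carrying luciferase-tagged ATAD5 were given compound or DMSO vehicle and incubated 16 hr at 37C, 5% CO2. Luciferase activity was read after 30 min at room temperature with Amplite; a rise signals genotoxic stress.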

[2] = qHTS assay for small molecule agonists of the p53 signaling pathway - cell viability (AID 651633; calls by dose curve;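 also: p53RE-bla HCT reporter cells with a stable beta-lactamase p53 reporter; series mostly up to about 83 µM; nearly all actives have a fitted effect of over 30% in size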)
How it was run: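 p53RE-bla cells were treated with compound for 16 hours at 37 C. Cytotoxicity was then measured as CellTiter-Glo luminescence after 30 min at room temperature.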

[3] = qHTS assay for small molecules that induce genotoxicity in human embryonic kidney cells expressing luciferase-tagged ATAD5 - cell viability (AID 651634; calls by dose curve; also: nearly all actives have a fitted effect of over 25% in size)
How it was run: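 HEK293T cells carrying luciferase-tagged ATAD5, 2,000 cells/well, exposed to compound for 15.5 hr at 37C. Viability read as live-cell protease activity by CellTiter-Fluor fluorescence after 30 min at 37C.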

[4] = qHTS assay for small molecule disruptors of the mitochondrial membrane potential - cell viability (AID 720634; calls by dose curve;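 also: human HepG2 liver cancer cells; series mostly up to about 83 µM; nearly all actives have a fitted effect of over 20% in size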)
How it was run: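 HepG2 cells, 2,000 per well, attached overnight, then treated 1 hr at 37 C, 5% CO2. Viability read as ATP by CellTiter-Glo luminescence after 30 min at room temperature. Read in the same wells as the m-MPI membrane-potential dye assay.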

[5] = qHTS assay for small molecule disruptors of the mitochondrial membrane potential (AID 720635)
How it was run: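 HepG2 cells exposed to compound 1 hr at 37C, then Mito-MPS dye 30 min. Ratio read of aggregate (540/590 nm) versus monomer (490/535 nm) fluorescence.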

[6] = qHTS assay to test for compound auto fluorescence at 590 nm (red) in HepG2 cells (AID 720674)
How it was run: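 Seeding: 2,000 HepG2 cells/well, MEM/10% FBS, overnight 37 C. Dosing: compound vs DMSO. Incubation: 1 hr, 37 C, 5% CO2. Read: fluorescence 540 ex/590 em, Rose Bengal sodium as red reference.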

[7] = qHTS assay to test for compound auto fluorescence at 535 nm (green) in HepG2 cells (AID 720675)
[8] = qHTS assay to test for compound auto fluorescence at 460 nm (blue) in HEK293 cells (AID 720678)
How it was run: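 HEK293 cells (2,000 per well, medium with 10% dialyzed FBS) attached for 4-5 hr at 37C, then received compound and stood overnight at 37C, 5% CO2. Blue fluorescence was read at Ex/Em 405/460 nm and expressed relative to triamterene.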

[9] = qHTS assay to test for compound auto fluorescence at 590 nm (red) in HEK293 cells (AID 720679)
How it was run: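 HEK293 cells (2,000/well, medium with 10% dialyzed FBS) attached for 4-5 hr at 37C, received 23 nL compound and were incubated overnight at 37C, 5% CO2. Red fluorescence was then read at 540/590nm Ex/Em, referenced to Rose Bengal sodium.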

[10] = qHTS assay to test for compound auto fluorescence at 535 nm (green) in HEK293 cells (AID 720680)
[11] = qHTS assay to test for compound auto fluorescence at 460 nm (blue) in HEK293 cell free culture (AID 720681)
How it was run: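 Compounds were added to cell-free DMEM with 10% FBS and fluorescence read directly. The blue channel used 405 nm excitation and 460 nm emission, with triamterene as the reference fluorophore.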

[12] = qHTS assay to test for compound auto fluorescence at 535 nm (green) in HEK293 cell free culture (AID 720682)
How it was run: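 Cell-free medium (DMEM, 10% FBS) receives compound or DMSO by pintool. Plate read directly at Ex 485/Em 535 nm. Signal converted to fluorescein equivalency.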

[13] = qHTS assay to test for compound auto fluorescence at 590 nm (red) in HEK293 cell free culture (AID 720683)
How it was run: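 Cell-free wells of DMEM with 10% FBS received compound, and intrinsic fluorescence was read at excitation/emission 540/590 nm. Values expressed as equivalence to Rose Bengal sodium.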

[14] = qHTS assay to test for compound auto fluorescence at 590 nm (red) in HepG2 cell free culture (AID 720684)
How it was run: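 Compound was pinned into wells holding MEM with 10% FBS and no cells, and red fluorescence was read at Ex/Em 540/590 nm. Signal is expressed as auto fluorescence equivalency relative to Rose Bengal sodium.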

[15] = qHTS assay to test for compound auto fluorescence at 460 nm (blue) in HepG2 cell free culture (AID 720685)
How it was run: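 Compound (23 nL) or DMSO pinned into cell-free MEM with 10% FBS; blue fluorescence read at 405/460 nm excitation/emission, expressed as auto-fluorescence equivalency to triamterene.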

[16] = qHTS assay to test for compound auto fluorescence at 535 nm (green) in HepG2 cell free culture (AID 720686)
[17] = qHTS assay to test for compound auto fluorescence at 460 nm (blue) in HepG2 cells (AID 720687)
How it was run: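 HepG2 cells in MEM with 10% FBS, attached overnight at 37 C, were exposed to compound or DMSO for 1 hr at 37 C, 5% CO2. Blue fluorescence was read at 405/460 nm, with triamterene as reference fluorophore.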

[18] = biological target: Glucocorticoid receptor (Homo sapiens) (UniProt P04150); experiment: qHTS assay to identify small molecule agonists of the glucocorticoid receptor (GR) signaling pathway (AID 720691; active = well fitted activation curve with a large enough effect in the signal ratio in the repeat runs, not every such curve was filed as active; the % refers to the signal ratio)
How it was run: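 GR-bla HeLa cells carrying a GRE-driven beta-lactamase reporter, exposed to compounds for 18 h at 37 C. Reporter activation read as fluorescence after 2 h with LiveBLAzer B/G FRET substrate at room temperature.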

[19] = biological target: Glucocorticoid receptor (Homo sapiens) (UniProt P04150); experiment: qHTS assay to identify small molecule antagonists of the glucocorticoid receptor (GR) signaling pathway (AID 720692; active = well fitted inhibition curve with a large enough effect in the signal ratio in the repeat runs, not every such curve was filed as active; the % refers to the signal ratio)
How it was run: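 GR-bla HeLa cells carrying a GRE-driven beta-lactamase reporter received compound after 4 h plating, then dexamethasone (5 nM final). After 18 h at 37C, the FRET substrate was loaded for 2 h at room temperature and fluorescence read.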

[20] = qHTS assay for small molecule agonists of the p53 signaling pathway (AID 651631; calls by dose curve; also: nearly all actives have a fitted effect of over 15% in size)
How it was run: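 p53RE-bla HCT-116 cells; compounds 16 h, 37 °C; LiveBLAzer B/G FRET substrate 2 h RT; fluorescence intensity read-out, qHTS format.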

Measured: Potency

Chain of Glucocorticoid receptor (Homo sapiens) (P04150 whole entry, looked up): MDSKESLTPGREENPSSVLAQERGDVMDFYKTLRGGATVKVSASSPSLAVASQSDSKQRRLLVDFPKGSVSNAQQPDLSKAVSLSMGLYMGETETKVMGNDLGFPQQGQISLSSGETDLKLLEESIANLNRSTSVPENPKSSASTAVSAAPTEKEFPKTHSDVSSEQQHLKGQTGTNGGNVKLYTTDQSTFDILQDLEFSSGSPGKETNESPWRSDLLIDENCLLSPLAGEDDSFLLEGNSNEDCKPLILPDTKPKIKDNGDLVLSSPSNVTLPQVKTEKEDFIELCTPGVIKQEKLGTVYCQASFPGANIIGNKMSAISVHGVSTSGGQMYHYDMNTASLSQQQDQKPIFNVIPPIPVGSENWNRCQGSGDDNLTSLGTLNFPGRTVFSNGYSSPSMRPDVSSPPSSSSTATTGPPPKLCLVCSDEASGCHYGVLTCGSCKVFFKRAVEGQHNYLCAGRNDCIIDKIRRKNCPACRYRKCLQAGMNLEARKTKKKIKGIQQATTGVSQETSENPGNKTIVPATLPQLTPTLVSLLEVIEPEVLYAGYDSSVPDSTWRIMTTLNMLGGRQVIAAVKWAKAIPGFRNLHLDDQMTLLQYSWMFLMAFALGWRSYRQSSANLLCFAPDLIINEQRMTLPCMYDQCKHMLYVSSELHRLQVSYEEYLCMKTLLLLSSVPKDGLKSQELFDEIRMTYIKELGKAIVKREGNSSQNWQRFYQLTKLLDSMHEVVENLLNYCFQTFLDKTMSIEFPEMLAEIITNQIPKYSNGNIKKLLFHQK

Brc1ccc(Br)cc1
not listed: [20]
inactive: all other assays above

C[N+](C)(C)C
not listed: [4] | [5] | [18] | [19]
inactive: all other assays above

Clc1cccc(Cl)c1
not listed: [20]
inactive: all other assays above

Cn1c(-c2ccccc2)cc(-c2ccccc2)[n+]1C
not listed: [5] | [6] | [14] | [19]
inactive: all other assays above

CNC(=S)S
not listed: [6]
inactive: all other assays above

ClCC(Cl)CCl
inactive: all assays above

CC(C)(C#N)N=NC(C)(C)C#N
not listed: [5]
inactive: all other assays above
